{"source": "PubChem BioAssay (NCI)", "key": {"[1]": {"test": "NCI Yeast Anticancer Drug Screen. Data for the rad52 strain (AID 147);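 further: 0% = growth of vehicle-treated control cultures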", "conditions": "S. cerevisiae rad52 mutant growth inhibition, stronger effect = higher value", "in_short": "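Screen used a yeast mutant impaired in DNA repair. After compound exposure, growth was measured. Values reflect inhibition compared with vehicle-treated cells.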"}, "[2]": {"test": "NCI Yeast Anticancer Drug Screen. Data for the wt1 strain (AID 149);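 further: 0% = growth of vehicle-treated wt1 cultures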", "conditions": "S. cerevisiae wt1 strain (SPY 50644) growth inhibition, stronger effect = higher value", "in_short": "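Yeast wt1 strain exposed to compounds; growth inhibition measured relative to vehicle-treated controls.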"}, "[3]": {"test": "NCI Yeast Anticancer Drug Screen. Data for the rad50EPP+ strain (AID 151);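 further: 0% = growth of vehicle-treated control cultures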", "conditions": "S. cerevisiae rad50 mutant strain, stronger effect = higher value", "in_short": "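Exposing the rad50EPP+ strain to each compound, growth was compared with vehicle-only cultures to give inhibition.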"}, "[4]": {"test": "NCI Yeast Anticancer Drug Screen. Data for the mgt1 strain (AID 153)", "conditions": "S. cerevisiae mgt1 mutant growth inhibition, stronger effect = higher value", "in_short": "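Genetically defined yeast (mgt1) treated with compound; inhibition of growth expressed against vehicle-treated controls.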"}, "[5]": {"test": "NCI Yeast Anticancer Drug Screen. Data for the rad50 strain (AID 155);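 further: 0% = growth of vehicle-only cultures of the same strain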", "conditions": "S. cerevisiae rad50 strain growth inhibition, stronger effect = higher value", "in_short": "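Yeast carrying a defined DNA repair defect were exposed to test compounds, and growth was compared with vehicle-treated controls to give percent inhibition.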"}, "[6]": {"test": "NCI Yeast Anticancer Drug Screen. Data for the mec2-1 strain (AID 157)", "conditions": "S. cerevisiae mec2-1 strain, stronger effect = higher value", "in_short": "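Readout is yeast growth inhibition, normalised to vehicle-treated controls, in the mec2-1 strain exposed to compound.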"}, "[7]": {"test": "NCI Yeast Anticancer Drug Screen. Data for the sgs1 mgt1 strain (AID 161);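 further: 0% = growth of cultures given vehicle only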", "conditions": "S. cerevisiae sgs1 mgt1 strain, stronger effect = higher value", "in_short": "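This yeast growth screen uses a strain with defined DNA-repair lesions; compound-treated growth is compared with vehicle-treated growth.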"}, "[8]": {"test": "NCI Yeast Anticancer Drug Screen. Data for the CLN2oe strain (AID 163);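 further: 0% = growth of vehicle-only control cultures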", "conditions": "S. cerevisiae CLN2oe strain, stronger effect = higher value", "in_short": "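Values reflect how much compound exposure reduced yeast growth, referenced to vehicle-exposed cells. Assay organism is a strain with a defined genetic change affecting cell-cycle control.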"}, "[9]": {"test": "NCI Yeast Anticancer Drug Screen. Data for the cln2 rad14 strain (AID 165);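 further: 0% = growth equal to vehicle treated cultures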", "conditions": "S. cerevisiae cln2 rad14 strain, stronger effect = higher value", "in_short": "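Relative to vehicle controls, growth inhibition of compound-treated cln2 rad14 yeast was recorded.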"}, "[10]": {"test": "NCI Yeast Anticancer Drug Screen. Data for the bub3 strain (AID 167)", "conditions": "S. cerevisiae bub3 mutant strain, stronger effect = higher value", "in_short": "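Compounds were applied to a genetically altered yeast strain carrying a cell-cycle control defect. Growth inhibition was scored against vehicle-treated controls.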"}, "[11]": {"test": "NCI Yeast Anticancer Drug Screen. Data for the wt2 strain (AID 169);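 further: 0% = growth of vehicle-treated yeast cultures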", "conditions": "S. cerevisiae wt2 strain growth inhibition, stronger effect = higher value", "in_short": "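Values express reduction in yeast growth under compound treatment, referenced to vehicle-treated cells.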"}, "[12]": {"test": "NCI Yeast Anticancer Drug Screen. Data for the mlh1 strain (AID 171);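 further: 0% = growth of vehicle-treated control cultures of the same strain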", "conditions": "S. cerevisiae mlh1 strain growth inhibition, stronger effect = higher value", "in_short": "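Steps: expose the defined-mutant yeast strain to compound; expose a parallel culture to vehicle; measure growth; express compound effect as inhibition relative to the vehicle culture.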"}, "[13]": {"test": "NCI Yeast Anticancer Drug Screen. Data for the sgs1 strain (AID 173);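 further: 0% = growth of vehicle-only control cultures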", "conditions": "S. cerevisiae sgs1 mutant, stronger effect = higher value", "in_short": "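Treat defined-mutant yeast with compound; measure growth; calculate inhibition relative to vehicle-treated cells.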"}, "[14]": {"test": "NCI Yeast Anticancer Drug Screen. Data for the mlh1 rad18 strain (AID 175)", "conditions": "S. cerevisiae mlh1 rad18 strain growth inhibition, stronger effect = higher value", "in_short": "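Test agents were incubated with a yeast strain of defined genotype (DNA damage repair defect). Inhibition of growth was derived by comparison with vehicle-exposed cultures.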"}, "[15]": {"test": "NCI Yeast Anticancer Drug Screen. Data for the rad18 strain (AID 177)", "conditions": "S. cerevisiae rad18 mutant growth inhibition, stronger effect = higher value", "in_short": "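A genetically defined yeast mutant impaired in DNA damage repair was treated with test compounds, then its growth was measured against cultures receiving vehicle alone.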"}, "[16]": {"conditions": "at 5.0 µM (retest, dose inferred, filed as 0.5)"}, "[17]": {"conditions": "at 50.0 µM (retest, dose inferred, filed as 5.0)"}}, "note": "About 79,000 compounds went through this panel and 15% of them were active in at least one assay; those are over-represented in the sample as a whole. Unmarked numbers belong to inactive results. Calls of active or inactive are those of the source. No stated cut-off is given here; in the data, active means growth inhibition above about 70%; inactive means the rest.", "data": [{"smiles": "O=C1C(=O)c2cccc([N+](=O)[O-])c2-c2ccccc21", "values": [{"measurement": "growth inhibition", "setting": "[1]; at 1.2 µM", "value": 6, "unit": "%"}, {"measurement": "growth inhibition", "setting": "[1]; at 3.7 µM", "value": -4, "unit": "%"}, {"measurement": "growth inhibition", "setting": "[1]; at 11.0 µM", "value": 37, "unit": "%"}, {"measurement": "growth inhibition", "setting": "[1]; at 33.0 µM", "value": "99% (active)"}, {"measurement": "growth inhibition", "setting": "[1]; at 100.0 µM", "value": "97% (active)"}, {"measurement": "growth inhibition", "setting": "[2]; at 1.2 µM", "value": 2, "unit": "%"}, {"measurement": "growth inhibition", "setting": "[2]; at 3.7 µM", "value": 20, "unit": "%"}, {"measurement": "growth inhibition", "setting": "[2]; at 11.0 µM", "value": 18, "unit": "%"}, {"measurement": "growth inhibition", "setting": "[2]; at 33.0 µM", "value": "100% (active)"}, {"measurement": "growth inhibition", "setting": "[2]; at 100.0 µM", "value": "98% (active)"}, {"measurement": "growth inhibition", "setting": "[3]; at 1.2 µM", "value": -2, "unit": "%"}, {"measurement": "growth inhibition", "setting": "[3]; at 3.7 µM", "value": -14, "unit": "%"}, {"measurement": "growth inhibition", "setting": "[3]; at 11.0 µM", "value": 24, "unit": "%"}, {"measurement": "growth inhibition", "setting": "[3]; at 33.0 µM", "value": "99% (active)"}, {"measurement": "growth inhibition", "setting": "[3]; at 100.0 µM", "value": "98% (active)"}, {"measurement": "growth inhibition", "setting": "[4]; at 1.2 µM", "value": 2, "unit": "%"}, {"measurement": "growth inhibition", "setting": "[4]; at 3.7 µM", "value": -2, "unit": "%"}, {"measurement": "growth inhibition", "setting": "[4]; at 11.0 µM", "value": 6, "unit": "%"}, {"measurement": "growth inhibition", "setting": "[4]; at 33.0 µM", "value": "99% (active)"}, {"measurement": "growth inhibition", "setting": "[4]; at 100.0 µM", "value": "98% (active)"}, {"measurement": "growth inhibition", "setting": "[5]; at 1.2 µM", "value": -78, "unit": "%"}, {"measurement": "growth inhibition", "setting": "[5]; at 3.7 µM", "value": -4, "unit": "%"}, {"measurement": "growth inhibition", "setting": "[5]; [16]", "value": 19, "unit": "%"}, {"measurement": "growth inhibition", "setting": "[5]; at 11.0 µM", "value": 55, "unit": "%"}, {"measurement": "growth inhibition", "setting": "[5]; at 33.0 µM", "value": "99% (active)"}, {"measurement": "growth inhibition", "setting": "[5]; [17]", "value": "98% (active)"}, {"measurement": "growth inhibition", "setting": "[5]; at 50.0 µM", "value": "98.5% (active)"}, {"measurement": "growth inhibition", "setting": "[5]; at 100.0 µM", "value": "96% (active)"}, {"measurement": "growth inhibition", "setting": "[6]; at 1.2 µM", "value": 5, "unit": "%"}, {"measurement": "growth inhibition", "setting": "[6]; at 3.7 µM", "value": 9, "unit": "%"}, {"measurement": "growth inhibition", "setting": "[6]; [16]", "value": 31, "unit": "%"}, {"measurement": "growth inhibition", "setting": "[6]; at 11.0 µM", "value": 10, "unit": "%"}, {"measurement": "growth inhibition", "setting": "[6]; at 33.0 µM", "value": "99% (active)"}, {"measurement": "growth inhibition", "setting": "[6]; [17]", "value": "99% (active)"}, {"measurement": "growth inhibition", "setting": "[6]; at 50.0 µM", "value": "99.2% (active)"}, {"measurement": "growth inhibition", "setting": "[6]; at 100.0 µM", "value": "97% (active)"}, {"measurement": "growth inhibition", "setting": "[7]; [16]", "value": 31, "unit": "%"}, {"measurement": "growth inhibition", "setting": "[7]; [17]", "value": "99% (active)"}, {"measurement": "growth inhibition", "setting": "[7]; at 50.0 µM", "value": "98.9% (active)"}, {"measurement": "growth inhibition", "setting": "[8]; at 1.2 µM", "value": -6, "unit": "%"}, {"measurement": "growth inhibition", "setting": "[8]; at 3.7 µM", "value": -5, "unit": "%"}, {"measurement": "growth inhibition", "setting": "[8]; at 11.0 µM", "value": -1, "unit": "%"}, {"measurement": "growth inhibition", "setting": "[8]; at 33.0 µM", "value": "99% (active)"}, {"measurement": "growth inhibition", "setting": "[8]; at 100.0 µM", "value": "98% (active)"}, {"measurement": "growth inhibition", "setting": "[9]; [16]", "value": 1, "unit": "%"}, {"measurement": "growth inhibition", "setting": "[9]; [17]", "value": "98% (active)"}, {"measurement": "growth inhibition", "setting": "[9]; at 50.0 µM", "value": "97.8% (active)"}, {"measurement": "growth inhibition", "setting": "[10]; at 1.2 µM", "value": 32, "unit": "%"}, {"measurement": "growth inhibition", "setting": "[10]; at 3.7 µM", "value": 35, "unit": "%"}, {"measurement": "growth inhibition", "setting": "[10]; [16]", "value": 53, "unit": "%"}, {"measurement": "growth inhibition", "setting": "[10]; at 11.0 µM", "value": 47, "unit": "%"}, {"measurement": "growth inhibition", "setting": "[10]; at 33.0 µM", "value": "99% (active)"}, {"measurement": "growth inhibition", "setting": "[10]; [17]", "value": "98% (active)"}, {"measurement": "growth inhibition", "setting": "[10]; at 50.0 µM", "value": "98.8% (active)"}, {"measurement": "growth inhibition", "setting": "[10]; at 100.0 µM", "value": "99% (active)"}, {"measurement": "growth inhibition", "setting": "[11]; at 1.2 µM", "value": 30, "unit": "%"}, {"measurement": "growth inhibition", "setting": "[11]; at 3.7 µM", "value": 47, "unit": "%"}, {"measurement": "growth inhibition", "setting": "[11]; at 11.0 µM", "value": 66, "unit": "%"}, {"measurement": "growth inhibition", "setting": "[11]; at 33.0 µM", "value": "99% (active)"}, {"measurement": "growth inhibition", "setting": "[11]; at 100.0 µM", "value": "98% (active)"}, {"measurement": "growth inhibition", "setting": "[12]; at 1.2 µM", "value": -3, "unit": "%"}, {"measurement": "growth inhibition", "setting": "[12]; at 3.7 µM", "value": -1, "unit": "%"}, {"measurement": "growth inhibition", "setting": "[12]; at 11.0 µM", "value": 3, "unit": "%"}, {"measurement": "growth inhibition", "setting": "[12]; at 33.0 µM", "value": "99% (active)"}, {"measurement": "growth inhibition", "setting": "[12]; at 100.0 µM", "value": "98% (active)"}, {"measurement": "growth inhibition", "setting": "[13]; at 1.2 µM", "value": 16, "unit": "%"}, {"measurement": "growth inhibition", "setting": "[13]; at 3.7 µM", "value": 11, "unit": "%"}, {"measurement": "growth inhibition", "setting": "[13]; at 11.0 µM", "value": 35, "unit": "%"}, {"measurement": "growth inhibition", "setting": "[13]; at 33.0 µM", "value": "99% (active)"}, {"measurement": "growth inhibition", "setting": "[13]; at 100.0 µM", "value": "96% (active)"}, {"measurement": "growth inhibition", "setting": "[14]; [16]", "value": 37, "unit": "%"}, {"measurement": "growth inhibition", "setting": "[14]; [17]", "value": "98% (active)"}, {"measurement": "growth inhibition", "setting": "[14]; at 50.0 µM", "value": "98.8% (active)"}, {"measurement": "growth inhibition", "setting": "[15]; at 1.2 µM", "value": 1, "unit": "%"}, {"measurement": "growth inhibition", "setting": "[15]; at 3.7 µM", "value": 6, "unit": "%"}, {"measurement": "growth inhibition", "setting": "[15]; at 11.0 µM", "value": 15, "unit": "%"}, {"measurement": "growth inhibition", "setting": "[15]; at 33.0 µM", "value": "99% (active)"}, {"measurement": "growth inhibition", "setting": "[15]; at 100.0 µM", "value": "98% (active)"}]}]}
